Compounds with a hit are over-represented: about 2.8% of the library has one in this group of screens.
SNCA expr inh – Primary qHTS assay for inhibitors of alpha-synuclein gene (SNCA) expression. HEK-293 SNCA-luciferase knock-in, luminescence, 24 h. Potency, µM (highest dose often 57.2 µM), for inactives: at the highest dose activity change, negative = inhibition, most hits filed as inhibitors. 140,000 compounds, 0.17% hits. AID 1671194, 2021;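 further: potency means the concentration at half of the fitted maximal effect; plate controls were DMSO cells for no effect and cell-free wells for full effect; nearly all actives have a fitted effect of over 45% in size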
IP6K1 inh – Primary qHTS assay for small molecule inhibitors of Inositol hexaphosphate kinase 1 (IP6K1); IP6K1 kinase, ADP-Glo luminescence, 2 h; hits give low values; 140,000 compounds, 0.81% hits; activity change, % (series mostly up to about 58 µM); in the data active means activity change below about -25%; further: on the % scale 0 is the no-effect control and ±100 the full control effect
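ADP-Glo luminescence measures ADP made by human IP6K1 during a 2 h RT reaction with ATP/IP6 (mix at 1.3 mM/130 uM); top library doses 57.5 and 19.1 uM final.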
HEK293 viab – GF-AFC viability counterscreen for inhibitors of alpha-synuclein gene (SNCA) expression. HEK-293-SNCA-luc viability, GF-AFC fluorescence, 24 h. Potency, µM (series often up to 57.1 µM), without a hit: at the highest dose activity change, negative = cytotoxicity, hits mostly cytotoxic. 150,000 compounds, 0.12% hits;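 further: potency means the concentration at half of the fitted maximal effect; 0% = DMSO-treated cells and -100% = medium-only wells without cells; nearly all actives have a fitted effect of over 30% in size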
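HEK-293-SNCA-luc cells (1500/well) plated 24 h, then exposed 24 h to a dilution series; GF-AFC added 30 min at 37C, fluorescence 405/540 nm; normalised to medium-only and DMSO wells, Hill fit.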
KDM5B inh – Primary screen for KDM5B Histone Demethylases FDH-coupled qHTS; KDM5B demethylase, FDH-coupled NADH fluorescence (FDH is formaldehyde dehydrogenase); Potency, µM (highest dose often 57.7 µM), actives largely listed as inhibitors; 220,000 compounds, 2.6% hits; AID 1347165, 2019; further: potency means the concentration at half of the fitted maximal effect; 0% is about no effect; nearly all actives have a fitted effect of over 70% in size
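Measured: NADH fluorescence change, 30 min, RT. System: KDM5BΔAP 200 nM final, H3K4me3 peptide, α-KG, Fe(II), ascorbate, NAD⁺ plus FDH, pH 7.5 HEPES. Compounds: titrated, 10 min pre-incubation with enzyme.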
* hit, by the source's call; i = inactive; ? = inconclusive; · = no result shown; [ ] = remark or other dose. Unless noted, the call rests on the fitted dose curve; in most records, active means well fitted curve in the direction sought with a large enough effect; inconclusive means small, poorly fitted or top-dose-only effect, or another doubt; inactive means no such curve, though single readings can be large; an effect the other way counts as inactive or inconclusive.

SMILES	SNCA expr inh	IP6K1 inh	HEK293 viab	KDM5B inh
O=C(Nc1ccc(N2CCOCC2)cc1)C1(CCO)CCN(Cc2ccccc2)C1 (configuration not stated)	24%	11	15%	i
Cc1ccc(Cl)cc1NC(=O)NCc1nc(-c2ccccc2)oc1C	·	·	·	i
COC(=O)[C@@H]1Cc2c([nH]c3ccccc23)[C@H]2C[C@@H](NCCO)C[C@@H](c3ccc(F)cc3)N21	-6%	-9	-8%	?
Cn1nccc1C(O)c1cc2n(n1)CCN(C/C=C/c1ccccc1)C2 (configuration not stated)	7%	26	9%	32µM*
CCc1noc(-c2ccn3c(CNC(=O)c4ccc(C)c(C)c4)nnc3c2)n1	-23%	7	10%	3.2µM*
O=C1CC2(CCN(C(=O)c3ccc4c(c3)OCO4)CC2)Oc2ccccc21	6%	17	-13%	25µM*
Cc1cccc(NC(=O)Cc2csc(COc3cccc(C)c3)n2)c1	16%	-22	4%	i
C=CC(=O)Nc1ccc(CN2C(=O)N(c3cc(OC)cc(OC)c3)Cc3cnc(Nc4ccc(N5CCN(C)CC5)cc4)nc32)cc1	·	-18	19µM*	·
O=C(c1cc2cc(Cl)ccc2oc1=O)N1CCN(Cc2ccccc2)CC1	·	·	·	i
CC(C)c1noc(-c2cccn3c(CNC(=O)Cc4ccccc4Cl)nnc23)n1	4%	6	7%	25µM*
CN(Cc1ccccc1)C(=O)c1ccc2c(c1)NC(C)(CCCCN1CCOCC1)CO2 (configuration not stated)	?	-5	9%[87.6 µM]	?
C/C=C1\[C@H](O[C@@H]2O[C@H](CO)[C@@H](O)[C@H](O)[C@H]2O)OC=C(C(=O)OC)[C@H]1CC(=O)OC	·	37	10%[23.9 µM]	·
Cc1noc(-c2cccn3c(CNC(=O)c4cccc(N(C)C)c4)nnc23)n1	132%	1	-7%	?
Cc1cnc(C)n1C1CCCN(C(=O)C2CCOCC2)C1 (configuration not stated)	26%	22	7%	i
COc1ccc(NC(=O)c2cc3c(N4CCSCC4)nc(C)cn3n2)cc1F	12%	13	-8%	28µM*
Cc1ccccc1CC(=O)NCc1nnc2cc(-c3nc(C4CC4)no3)ccn12	114%	-7	?	28µM*
Cc1ccc(CNC(=O)c2cc3n(n2)CC(c2ccc(Cl)cc2)OC3)cc1 (configuration not stated)	?	7	-14%	?
O=C(NCCc1ccccc1)c1nnn2c1COC(c1ccc(Br)cc1)C2 (configuration not stated)	13%	20	1%	i
S=C(Nc1cccc2ccccc12)N[C@H]1CO[C@H]2[C@@H]1OC[C@H]2OCc1ccccc1	-19%[87.6 µM]	3	-27%[87.6 µM]	35µM*
O=C(c1ccc2cc[nH]c2c1)N1CCCC(c2nn[nH]n2)C1 (configuration not stated)	-11%	-11	3%	22µM*
Cc1noc(C)c1CC(=O)N1CCCC2(C1)Nc1cccnc1NC2=NCc1ccccc1 (configuration not stated)	3%	12	3%	28µM*
COc1ccccc1N1CCN(S(=O)(=O)c2ccc(F)c(C(=O)Nc3ccc(Cl)cc3C(F)(F)F)c2)CC1	-2%	-34*	7%	i
O=C(NC1CCCCCC1)c1ccc2nccn2c1	150%[87.6 µM]	0	-10%[87.6 µM]	28µM*
Cc1nn2c(=O)cc(COC(=O)c3cccc(NC(=O)c4ccc(C(C)(C)C)cc4)c3)nc2s1	20%	3	-3%	i
O=C1NCCN2CC3(CCN(C(=O)c4ccco4)CC3)CC12 (configuration not stated)	-9%	-10	0%	28µM*
SMILES	SNCA expr inh	IP6K1 inh	HEK293 viab	KDM5B inh
CCOC(=O)N1CCC(N[C@@H]2CC[C@@H]2NC(=O)c2cnc3cccnn23)CC1	-16%	22	2%	32µM*
Cc1ccc(NC(=O)C(C#N)=C2CCCCC2)cc1	·	·	·	i
CCN1CC2(CCN(C(=O)c3cccc(Cn4cccn4)c3)CC2)OC1=O	-15%	-4	16%	i
Cc1ccc(CN(C(=O)c2cccc(C#N)c2)C2CC2)cc1	·	·	·	i
COc1ccc(OCC2(C)COc3ccc(C(=O)NC4CCC(O)CC4)cc3N2)cc1 (configuration not stated)	?	-15	?	32µM*
COc1ccc(N(Cc2cc(=O)[nH]c3ccccc23)C(=O)C(C)C)cc1	·	·	·	i
COc1ncccc1-c1cccc(COc2ccc3c(cnn3CC[S+](C)(=O)[O-])c2)c1	27%[87.6 µM]	-6	-18%[87.6 µM]	32µM*
COCCn1cc2c3c(cccc31)CN(C(=O)CCc1ccccc1OC)CC2	10%	-4	9%	?
O=C1CCN(C(=O)c2cccs2)CCCC(C(=O)N2CCN(c3ccccn3)CC2)CCN1 (configuration not stated)	29%	1	-4%	?
COCC(=O)NC[C@H]1CCN(Cc2ccc(C#N)cc2)C[C@H]1N(C)C	38%	12	-7%[12.5 µM]	18µM*
C1=C(c2cc(-c3cccc4[nH]ccc34)cn3cncc23)CCOC1	-27%[87.6 µM]	-9	-10%[87.6 µM]	25µM*
COc1cccc(Nc2ccc3c(n2)C(C)(C(=O)NCC2CC2)CN(C)C3)c1 (configuration not stated)	-5%[87.6 µM]	6	?	35µM*
CCCCN(CC)C(=O)c1nnn2cc(-c3ccc(Cl)cc3)[nH]c(=O)c12	-5%	0	-6%	i
COc1ccc(-c2nccn3cc(C(=O)NCc4nc5ccccc5n4C)nc23)cc1	-5%	16	-26%	7.9µM*
COc1ccc(-n2cc(CN3CCCC(CO)C3)c(-c3cccc(F)c3)n2)cc1 (configuration not stated)	-24%	-6	-10%	35µM*
O=C(NC1CCN(c2nc3ncccc3o2)CC1)c1ccccc1F	5%	-20	-22%	?
CC(C)CNC(=O)c1nc2sccn2c1-c1ccc(F)cc1	0%[87.6 µM]	-10	-22%[87.6 µM]	·
Cc1cccc(CNS(=O)(=O)c2csc(C(N)=O)c2)c1	?	-8	10%	i
CNCC(=O)NC1CCCN(c2ccc(C(F)(F)F)cn2)C1 (configuration not stated)	7%	5	5%	28µM*
CC(C)(C)C(=O)N[C@H]1CO[C@H]2[C@@H]1OC[C@@H]2Nc1nccc(-c2cccc(C#N)c2)n1	6%[87.6 µM]	-8	-1%[87.6 µM]	?
COc1ccc(NC(=O)c2cc3c(N4CCSCC4)nc(C)cn3n2)cc1	9%	-7	-7%	14µM*
COc1cccc(Cn2nc(SC)c(S(=O)(=O)c3ccccc3)c2N(C(C)=O)C(C)=O)c1	0%	-24	2%	i
Cc1cc(CNC(=O)c2cc(-c3ccccc3)cc3c2OCCN3C)no1	-21%[87.6 µM]	-23	-9%[87.6 µM]	40µM*
COCCN1C(=O)c2cccn2CC1CNC(=O)c1[nH]nc2c1COc1ccccc1-2 (configuration not stated)	-19%	3	-3%	28µM*
